Compound activity as filed in PubChem BioAssay.
VDR inh: Inhibitors of the vitamin D receptor (VDR): qHTS | Potency, µM, for the others: max response, negative = inhibition, hits mostly inhibitors | 400,000 compounds, 0.93% hits | VDR-SRC2-3 peptide fluorescence polarization, 2 h
Target sequence (P11473 whole entry, looked up): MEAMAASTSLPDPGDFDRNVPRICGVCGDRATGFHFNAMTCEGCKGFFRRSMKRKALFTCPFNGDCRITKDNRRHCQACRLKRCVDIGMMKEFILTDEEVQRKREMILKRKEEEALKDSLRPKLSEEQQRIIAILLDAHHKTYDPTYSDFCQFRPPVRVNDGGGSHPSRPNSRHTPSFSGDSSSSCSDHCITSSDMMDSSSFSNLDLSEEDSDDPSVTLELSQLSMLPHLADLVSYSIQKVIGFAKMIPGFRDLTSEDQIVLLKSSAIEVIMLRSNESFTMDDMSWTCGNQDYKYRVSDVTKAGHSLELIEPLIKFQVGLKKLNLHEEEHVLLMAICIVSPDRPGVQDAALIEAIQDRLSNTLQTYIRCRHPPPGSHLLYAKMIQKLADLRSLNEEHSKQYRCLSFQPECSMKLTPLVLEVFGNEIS
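The screen uses fluorescence polarization to detect compounds that interfere with recruitment of the SRC2-3 coactivator peptide to VDR; plates are read after 2 h at room temperature.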
12-LOX inh: Primary qHTS assay for inhibitors of human arachidonate 12S-lipoxygenase (ALOX12): Round 2 | Polyunsaturated fatty acid lipoxygenase ALOX12 (Homo sapiens), P18054 | purified 12hLO, xylenol orange hydroperoxide absorbance | Potency, µM (highest dose often 108 µM), inactives show at the top dose activity change, negative = inhibition, usual class: inhibitors | 580,000 compounds, 1.1% hits | AID 1671190, 2021
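Purified human 12hLO (150 nM final) in 25 mM Hepes, 0.01% Triton X-100, pH 7.0 was preincubated 15 min at room temperature with compound. Then 40 uM arachidonic acid was added, 30 min. Hydroperoxide was read by Fe-XO absorbance ratio 573/405 nm.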
KAT2A inh: qHTS Assay for Inhibitors of GCN5L2 | Potency, µM (doses to about 58.9 µM), without a hit: top-dose activity change, negative = inhibition, most hits filed as inhibitors | GCN5L2 HAT assay, ThioGlo1 CoA-SH fluorescence | 390,000 compounds, 0.21% hits | Histone acetyltransferase KAT2A (Homo sapiens), Q92830 | AID 504327, 2011
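GCN5L2 (20nM final) in 50mM HEPES, 0.1mM EDTA pH 7.5, 0.01% Tween-20 was preincubated 15 min at room temperature with compound, then given ThioGlo1 (50uM), H3(1-25) peptide (75uM) and acetyl-CoA (70uM); CoA-thiol fluorescence (Ex340/Em540) was read at 0 and 20 min.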
PLK1 PBD inh: qHTS for Inhibitors of PLK1-PDB (polo-like kinase 1 - polo-box domain): Primary Screen; Plk1 PBD binding of FITC phosphopeptide, fluorescence polarization; 360,000 compounds, 2.8% hits; Potency, µM, for the others: max response, negative = inhibition, usual class: inhibitors; Serine/threonine-protein kinase PLK1 (Homo sapiens), P53350; also: series mostly up to about 57 µM; nearly all actives have a fitted effect of over 65% in size
* marks the source's active call; other numbers are inactive results; u = inconclusive; x = no result shown; [ ] = another dose, or the depositor's remark. In the library only some 3% were active in any assay of this set; here they are far more common. Calls follow the shape of the dose curve; as a rule, active = well fitted curve in the direction sought with a large enough effect; inconclusive = small, poorly fitted or top-dose-only effect, or another doubt; inactive = no such curve, though single readings can be large; an effect the other way counts as inactive or inconclusive. % is scaled to controls: 0 for no effect and ±100 for the full control effect; potency is read from the fitted curve at half-maximal effect.

SMILES | VDR inh | 12-LOX inh | KAT2A inh | PLK1 PBD inh
CCN(CC)CCCn1c(-c2ccc(COc3cc(C)ccc3Cl)cc2)n[nH]c1=S | x | 35µM* | x | x
Cc1ccc(-c2nc3cc(NC(=O)CC(C)C)ccc3o2)cc1Cl | x | -27% | x | x
CCc1nnc(NC(=O)c2ccc(S(C)(=O)=O)cc2)s1 | 20µM* | -6% | 0% | 9.5µM*
C/C(CC(=O)Nc1ccc(N(C)C)cc1)=N\NC(=O)c1ccc([N+](=O)[O-])cc1Cl | 79µM* | 0% | -11% | 21µM*
CC1CC(=O)Nc2ccccc2N1S(=O)(=O)c1ccccc1 (stereo not drawn) | u | 4% | 2% | 27µM*
O=S(=O)(NC(c1ccc(F)cc1)c1cccs1)c1cccs1 (stereo not drawn) | x | -60% | x | x
COC(=O)Cn1c(=O)c2c(nc(-n3nc(C)cc3C)n2C)n(C)c1=O | x | 0% | x | x
CCCc1ccc(C(=O)CSc2nc(CN3CCOCC3)nc3ccccc23)cc1 | x | 3% | x | x
CN1CCN(CCCOc2ccc(-c3ccccc3)cc2)CC1 | -19% | u | -13% | 21µM*
CN(C)CC(=O)N1CC(=O)N2[C@H](CO)[C@@H](c3ccc(Br)cc3)[C@H]2C1 | x | -19% | x | x
CCc1ccc(C2CC(c3ccc(Cl)cc3)=NNC2=O)cc1 (stereo not drawn) | 1% | 0% | -9% | -1%
CN(C)C(=O)/C(=C/C=C/c1ccccc1)NC(=O)c1ccccc1 | x | -3% | x | x
N#Cc1nc(-c2ccco2)oc1N1CCC(C(=O)N2CCC(CCN3CCOCC3)CC2)CC1 | x | -25% | x | x
Cc1c(NC(=O)/C=C/c2cn(-c3ccccc3)nc2-c2ccc(F)cc2)c(=O)n(-c2ccccc2)n1C | u | -4% | -12% | 11µM*
COc1cc(NS(=O)(=O)c2ccc(NC(=S)NC(=O)/C=C/c3ccco3)cc2)ncn1 | 11% | u | -5% | 13µM*
COCCn1c(-c2ccc(OC)cc2)nc2ccccc21 | -9% | -9% | -2% | -1%
COc1ccc2c(C)c(CC(=O)Nc3ccc4c(c3)OCCO4)c(=O)oc2c1 | x | -17% | x | x
COc1ccc(NS(=O)(=O)c2ccc(-c3n[nH]c(=S)n3Cc3ccccc3)cc2)cc1 | -13% | u | -11% | u
CCNC(=S)NS(=O)(=O)c1ccc(CC)cc1 | 19% | 6.3µM* | -3% | -26%
O=C(CSc1nccn1-c1ncc(C(F)(F)F)cc1Cl)c1ccc(Br)cc1 | u | x | -3% | 2.4µM*
Cc1cc(C)nc(SCNC(=O)c2ccccc2)n1 | -5% | 8% | 25% | -22%
Cc1ccc(NC(=O)c2cncc(Br)c2)cc1S(=O)(=O)N(C)C | 45µM* | -6% | 1% | 15µM*
COC(=O)c1ccc2nc(CO[C@H]3CN(Cc4ccc5c(c4)OCO5)C[C@H]3F)[nH]c2c1 | x | 26%[176 µM] | x | x
CC(C1SC(=S)NC1=O)C1SC(=S)NC1=O (stereo not drawn) | x | 13µM* | x | 2.1µM*
COc1cc(C=C(C#N)C(=O)c2ccccc2)cc(OC)c1OC | x | -14% | x | 3.8µM*
COc1ccc(-c2noc(-c3cccn3CC(=O)Nc3ccc(C)cc3C)n2)cc1F | x | -11% | x | x
CCOc1ccc(NC(=O)CN2CCN(CC(=O)c3ccc(OCC)cc3)CC2)cc1 | 9% | u | 1% | -10%
N#Cc1cc([N+](=O)[O-])ccc1N1CCCC1 | u | -3% | -1% | 27µM*
CC(C)c1nc(-c2ccc(OC3CCN(C(=O)c4cc(F)ccc4F)C3)cc2)no1 (stereo not drawn) | x | 9% | x | x
